Screens from PubChem.
PNC inhibitor: blocks assembly of the perinucleolar compartment; AID 2417; actives 3.1% (n = 140,000); activity change (PNC), negative = inhibition, % at 10 µM; PC3M PTB-GFP, PNC prevalence imaging, 16 h; active compounds read low;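 active = readout at or below -70, meaning at least 70% loss of cells showing the perinucleolar compartment, a nuclear body marking cancer cells; inconclusive = readout between -30 and a set limit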
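Compounds are pinned in duplicate onto adhered PC3M cells stably expressing GFP-tagged PTB and incubated 16 h at 37 C. Cells are then fixed, nuclei stained with Hoechst, and PNC-positive cells counted.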
ALDH1A1 block: ALDH1A1 (human) enzyme inhibition | Purified ALDH1A1, NADH fluorescence, propionaldehyde substrate | Potency, µM (titrated, usually from 75.3 µM), hits mostly inhibitors | actives 7.3% (n = 220,000)
Target sequence (P00352 whole entry, looked up): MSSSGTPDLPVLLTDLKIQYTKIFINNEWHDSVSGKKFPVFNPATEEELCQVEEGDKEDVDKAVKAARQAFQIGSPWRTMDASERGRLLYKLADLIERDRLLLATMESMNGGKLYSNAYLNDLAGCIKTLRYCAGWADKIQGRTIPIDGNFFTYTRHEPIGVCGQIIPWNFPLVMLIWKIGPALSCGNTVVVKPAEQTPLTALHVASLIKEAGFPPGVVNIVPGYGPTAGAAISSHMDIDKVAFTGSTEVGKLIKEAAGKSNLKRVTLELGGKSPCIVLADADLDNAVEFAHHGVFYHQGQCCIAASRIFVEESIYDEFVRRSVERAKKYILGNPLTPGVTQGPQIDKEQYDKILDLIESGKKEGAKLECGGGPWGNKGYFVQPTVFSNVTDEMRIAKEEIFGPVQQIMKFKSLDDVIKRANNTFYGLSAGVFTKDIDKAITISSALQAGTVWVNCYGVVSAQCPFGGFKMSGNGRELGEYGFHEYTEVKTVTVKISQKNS
HPGD inh: inhibitors of human 15-hydroxyprostaglandin dehydrogenase (HPGD); purified HPGD, NADH fluorescence kinetic, PGE2 substrate; actives 4.3% (n = 150,000); AID 894; Potency, µM, hits mostly inhibitors; P15428
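NADH formation kinetics: reaction with 30 uM PGE2 and 1 mM NAD+ (final), 20 nM enzyme, Tris-HCl pH 8 with Tween 20, after 15 min compound preincubation at room temperature. Fluorescence change, last versus first of five reads.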
Large screens that a line does not name were inactive; ! = not confirmed by another sample. Only some compounds are listed: those with a hit (about 11% of all), similar ones and a draw of the others. Unless noted, calls come from the whole dose curve; as a rule, active = well fitted inhibition curve with a large enough effect (not every such curve was filed as active); inconclusive = small, poorly fitted or top-dose-only effect, or another doubt; inactive = no such curve, though single readings can be large or run the other way.

O=C(O)c1ccccc1C(=O)Nc1ccc(-c2csc(-c3ccccc3)n2)cc1	PNC inhibitor -98, ALDH1A1 block inconclusive, HPGD inh inconclusive
Cn1c(NN)nc2sc3c(c2c1=O)CC(C)(C)OC3	HPGD inh inconclusive
NC/C=C/C(=O)O	none (no result: PNC inhibitor)
COc1cccc(C2CC(=O)NC(SC)=C2C#N)c1 (stereo not drawn)	ALDH1A1 block inconclusive
CC(=O)Nc1cc(C(=O)NCc2ccco2)ccc1Sc1ccc(F)cc1	none
Cc1ccc(CSCC(=O)NCc2ccc(F)cc2)cc1	none (no result: PNC inhibitor, HPGD inh)
CC1CCCC/C1=N\Nc1ccc(S(N)(=O)=O)cc1[N+](=O)[O-] (stereo not drawn)	none
CSCc1ccc(C(=O)NCc2ccc(F)cc2)cc1	PNC inhibitor inconclusive
CC(=O)c1ccc(NS(=O)(=O)c2ccc(CC(C)C)cc2)cc1	PNC inhibitor inconclusive, ALDH1A1 block 6.3µM, HPGD inh inconclusive
CC(C)OCCCNc1ncnc2c1[nH]c1ccccc12	PNC inhibitor -97, ALDH1A1 block inconclusive
C=C(C)c1nc(N)nc(N)n1	none
CC(=O)Nc1cccc(Oc2ccc([N+](=O)[O-])cc2Cl)c1	none (no result: PNC inhibitor, HPGD inh)
CC(C)(C)c1cc(Cc2ccccc2)[nH]n1	HPGD inh 20µM
COc1ccc(OC)c(-c2nc3c(C)n[nH]c(=O)c3[nH]2)c1	none
Cc1nn(-c2ccc(Cl)cc2)c(=O)c2ccccc12	none (no result: PNC inhibitor, HPGD inh)
Cc1nnc(SCC(=O)c2ccc(Br)cc2)s1	none (no result: PNC inhibitor, HPGD inh)
COc1ccc2c(C)cc(SCC(=O)Nc3nsc(-c4ccc(C)cc4)n3)nc2c1	none
CCCNCc1cc(OC)c(OCC(=O)NCCc2ccccc2)cc1Br	none
CCOCCCNC(=O)C(NC(=O)c1ccc(NC(C)=O)cc1)c1ccc(OC)cc1 (stereo not drawn)	PNC inhibitor inconclusive
O=C(CCCSc1nc2ccccc2s1)Nc1nccs1	ALDH1A1 block 16µM, HPGD inh 25µM
O=C(O)CCC(=O)c1ccc2c(c1)OCCCO2	ALDH1A1 block inconclusive
Cc1nnc2n(Cc3ccccc3)c(=O)c3c4c(sc3n12)COC(C)(C)C4	ALDH1A1 block 13µM, HPGD inh 16µM
Cc1ccc(S(=O)(=O)CCc2nnc(N)s2)cc1	none
O=C(c1csnn1)N1CCC2(CCCN(c3ncccn3)C2)CC1	ALDH1A1 block inconclusive (no result: PNC inhibitor)
COc1ccccc1NC(=O)Cc1noc(CSc2nnc(C)n2C)n1	none (no result: PNC inhibitor, HPGD inh)
COC(=O)CN(c1ccc(OC)cc1OC)S(=O)(=O)c1ccccc1[N+](=O)[O-]	ALDH1A1 block 19µM (no result: PNC inhibitor, HPGD inh)
CC(C)OC(=O)[C@@H]1CC[C@H](C)[C@@H](CCC[C@@H]2CC=C[C@H](CC#N)O2)O1	none (no result: PNC inhibitor)
CC1(CN2CCC(n3c(=O)[nH]c4ccccc43)CC2)OCc2ccccc2-n2cccc21 (stereo not drawn)	none (no result: PNC inhibitor)
COc1ccc(N(CC(=O)NCc2ccco2)S(=O)(=O)c2ccc(OC)c(OC)c2)cc1	none
CCC(C(=O)Nc1nc(C)c(C(=O)OC)s1)c1ccccc1 (stereo not drawn)	none (no result: PNC inhibitor, HPGD inh)
Cc1cc2c(=O)n(Cc3ccco3)c(SCC(=O)c3ccc(Cl)s3)nc2s1	PNC inhibitor inconclusive, ALDH1A1 block 16µM, HPGD inh 28µM
CC1CCCCC12NC(=O)N(CC(=O)Nc1sc3c(c1C(N)=O)CCC3)C2=O (stereo not drawn)	ALDH1A1 block inconclusive
CCOC(=O)c1[nH]c(C)c(C(=O)c2cc(F)ccc2F)c1C	PNC inhibitor -95.0, HPGD inh inconclusive
O=S(=O)(c1ccc(C2CCCCC2)cc1)N1CCCC1	none
O=C(CC12CCC(CC1)C2)NCc1ccc2c(c1)OCO2	HPGD inh 16µM
Cc1nn(Cc2ccccc2Cl)c(C)c1C(=O)Nc1nnc(C2CC2)s1	PNC inhibitor -97, ALDH1A1 block inconclusive
COC(=O)c1sc(Nc2ccccc2)nc1C	HPGD inh 22.4µM
O=C(NC12CC3CC(CC(C3)C1)C2)c1cccnc1	PNC inhibitor inconclusive
Clc1ccc(OCc2nn3c(-c4ccco4)nnc3s2)cc1	PNC inhibitor inconclusive, ALDH1A1 block 22µM, HPGD inh inconclusive
O=S(=O)(NCc1cccs1)c1cccc(S(=O)(=O)N2CCCCC2)c1	ALDH1A1 block 8.91µM
COC(=O)CNc1nc(C2CC2)nc2c1nnn2Cc1ccccc1Cl	ALDH1A1 block 1.58µM
COc1cc(=O)n(C)c2c(O)cccc12	none (no result: PNC inhibitor, HPGD inh)
CCCOc1ccc(N2C(=O)CC(NCc3ccncc3)C2=O)cc1 (stereo not drawn)	none
Nc1ncnc2c1[nH]c(=O)n2C1CC(O)C(CO)O1 (stereo not drawn)	none (no result: PNC inhibitor)
COc1ccccc1-c1nnc(SCC(=O)c2ccc(C3CCCCC3)cc2)n1Cc1ccco1	ALDH1A1 block inconclusive
Cn1c(CN2CCCC2)c(C#N)c2ccccc21	none (no result: PNC inhibitor, HPGD inh)
Cc1cc(=O)oc(C)c1C(=O)OCC(=O)c1ccc(Cl)cc1	none
CCOc1ccccc1N1CCN(S(=O)(=O)c2cc(C)ccc2OC)CC1	none (no result: PNC inhibitor, HPGD inh)
Cc1ccc(-n2sc3ccccc3c2=O)cc1S(=O)(=O)N1CCCCC1	PNC inhibitor inconclusive, ALDH1A1 block 2.24µM, HPGD inh 1µM
CC(C)C(=O)Nc1cccc(C(=O)Nc2nnc(C(C)C)s2)c1	none
NC(=O)NNc1cccc(Cl)n1	ALDH1A1 block 35µM (no result: PNC inhibitor, HPGD inh)
COc1ccc(OC)c2[nH]c(=O)c(CCNS(=O)(=O)c3ccccc3)cc12	PNC inhibitor inconclusive, ALDH1A1 block 7.1µM
O=[N+]([O-])c1ccc(-c2cc(-c3ccncc3)nc3ccc4ccccc4c23)cc1	PNC inhibitor inconclusive
CCc1c(C(=O)Nc2ccccc2)c(C)[nH]c(=S)c1C#N	ALDH1A1 block 3.5µM, HPGD inh 20µM
O=C(Nc1nnc(C2CC2)s1)c1cc(-c2ccccc2)nn1-c1ccccc1	PNC inhibitor -81
COc1c(S(=O)(=O)n2nc(C)cc2C)ccc(Cl)c1Cl	ALDH1A1 block 28.2µM, HPGD inh 22.4µM
COc1ccccc1-n1cc(C(=O)NCC(=O)N2CCN(c3ccccc3)CC2)c2ccccc2c1=O	none
O=C(OCc1nc2ccc(Cl)cc2n1CCO)c1ccc2c(c1)OCO2	ALDH1A1 block inconclusive
COc1nccnc1NS(=O)(=O)c1ccc(NC(=S)NC(=O)c2ccccc2)cc1	none
COc1cccc(-c2nc(-c3ccc4c(c3)NC(=O)CO4)cs2)c1	ALDH1A1 block 20µM (no result: PNC inhibitor, HPGD inh)
Cc1ccc(CNC(=O)C23CN(Cc4ccccc4)CC2C(c2cccc([N+](=O)[O-])c2)=NO3)cc1 (stereo not drawn)	ALDH1A1 block inconclusive
Cn1c(=O)[nH]c(=O)c2c1nc(CN1CCN(Cc3ccccc3)CC1)n2CC(N)=O	PNC inhibitor inconclusive
N#C/C(=C\c1cn(Cc2ccccc2)c2ccccc12)C(=O)NCc1ccco1	none
CC#C[C@]1(O)CC[C@H]2[C@@H]3CCC4=CC(=O)CCC4=C3[C@@H](c3ccc(N(C)C)cc3)C[C@@]21C	none
Cc1ccc(S(=O)(=O)c2cc(OC(=O)c3ccco3)ccc2OC(=O)c2ccco2)cc1	none
Cc1ccc(OCC(=O)OCC(=O)c2c(N)n(C)c(=O)n(C)c2=O)cc1C	PNC inhibitor inconclusive
Cc1ccc(S(=O)(=O)Nc2cccc3cccnc23)cc1	PNC inhibitor inconclusive, ALDH1A1 block inconclusive
O=C(CN1C(=O)c2ccccc2S1(=O)=O)c1ccccc1	PNC inhibitor inconclusive
CCn1c(SCC(=O)Nc2cccc(C(C)=O)c2)nnc1C(C)C	none
CN(C(Cc1ccc(OS(=O)(=O)c2cccc3cnccc23)cc1)C(=O)N1CCN(c2ccccc2)CC1)S(=O)(=O)c1cccc2cnccc12 (stereo not drawn)	ALDH1A1 block 14µM! (no result: PNC inhibitor, HPGD inh)
CCOC(=O)N1CCN(C(=O)COc2cccc3c2CCN(Cc2ccc(F)cc2)C3=O)CC1	PNC inhibitor inconclusive
